Measurements taken from ChEMBL document CHEMBL3433997, “St. Jude Leishmania screening dataset” (2016).

Assays:
Type in all cases: functional
[1] = target: Solute carrier family 2, facilitated glucose transporter member 1 (Homo sapiens) (UniProt P11166); test: ST_JUDE_LEISH: Cytotoxicity at 2uM final concentration against transgenic Leishmania Mexicana promastigotes LmGLUT1 that are glucose transport deficient and complemented with the human glucose transporter GLUT1. Activity is measured by DNA content using SYBR green in vitro
[2] = target: Hexose transporter 1 (Plasmodium falciparum) (UniProt O97467); test: ST_JUDE_LEISH: Cytotoxicity at 2uM final concentration against transgenic Leishmania Mexicana promastigotes LmPfHT that are glucose transport deficient and complemented with the Plasmodium falciparum hexose transporter. Activity is measured by DNA content using SYBR green in vitro
[3] = target: Glucose transporter (Leishmania mexicana) (UniProt O61059); test: ST_JUDE_LEISH: Cytotoxicity at 2uM final concentration against transgenic Leishmania Mexicana promastigotes LmGT2 that are glucose transport deficient and complemented with the L. Mexicana glucose transporter 2. Activity is measured by DNA content using SYBR green in vitro

Solute carrier family 2, facilitated glucose transporter member 1 (Homo sapiens), sequence (P11166 whole entry): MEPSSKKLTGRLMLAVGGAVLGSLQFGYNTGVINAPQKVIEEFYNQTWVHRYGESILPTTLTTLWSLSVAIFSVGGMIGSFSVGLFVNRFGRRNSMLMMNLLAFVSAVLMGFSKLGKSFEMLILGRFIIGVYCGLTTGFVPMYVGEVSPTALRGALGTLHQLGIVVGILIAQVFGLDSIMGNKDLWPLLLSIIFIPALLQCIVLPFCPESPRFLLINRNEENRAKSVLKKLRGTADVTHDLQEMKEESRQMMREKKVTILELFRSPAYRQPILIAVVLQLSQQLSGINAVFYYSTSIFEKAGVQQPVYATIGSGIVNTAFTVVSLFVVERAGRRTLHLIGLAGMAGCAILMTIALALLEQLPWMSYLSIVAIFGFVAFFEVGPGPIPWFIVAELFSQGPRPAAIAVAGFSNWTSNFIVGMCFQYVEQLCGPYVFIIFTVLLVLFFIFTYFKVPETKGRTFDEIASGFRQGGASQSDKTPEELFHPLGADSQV

COc1ccc(/N=[N+](\[O-])c2ccccc2/[N+]([O-])=N/c2ccc(OC)cc2)cc1 was tested. Which inhibition [1] did it give?
Its inhibition is 1.29%.

And the inhibition [2]?
The inhibition was 1.73%.

What about the inhibition [3] of the same molecule?
Its inhibition is 1.68%.

With CC(C)N1CCN(C(CN2CCN(CCCOc3cccc(-c4ccccc4)c3)CC2)c2ccc(F)cc2)CC1 (stereo not drawn) as the molecule, how does the inhibition [1] read?
The inhibition was 0.87%.

What about the inhibition [2] of the same molecule?
Its inhibition is 2.77%.

And the inhibition [3]?
Its inhibition is 0.81%.

Which results are given for CCCCN(CCCC)CCCCNc1c2ccccc2nc2ccccc12?
inhibition [1]: 26%; inhibition [2]: 31.3%; inhibition [3]: 12.3%

Which inhibition [1] does the source give for COc1ccc2nccc([C@@H](O)CN3CCC(NCc4nc5c(OCc6ccccc6)cccc5[nH]4)CC3)c2c1 here?
The inhibition was 4.97%.

What about the inhibition [2] of the same molecule?
Its inhibition is 3.37%.

What about the inhibition [3] of the same molecule?
Its inhibition is 4.99%.

What does the source list for Cc1cc(N(C)CCCN(C)C)nc(Nc2ccc(Cl)cc2)n1?
inhibition [1]: -1.04%; inhibition [2]: 1.73%; inhibition [3]: -0.32%

COc1ccc(-c2nc(NC(=O)CSc3ccccc3)sc2C)cc1 was tested. Which inhibition [1] did it give?
The inhibition was 9.07%.

What about the inhibition [2] of the same molecule?
The inhibition was 4.4%.

And the inhibition [3]?
The inhibition was 6.37%.
